The source of these data is PubChem BioAssay (NCATS).

Values joined by “and” are separate entries in the source; they are usually repeats but may differ in a detail not shown here. Equal values may be shown once. Records with an inconclusive call do not appear. Unmarked numbers belong to inactive results. Active and inactive are the calls of the source. Calls follow the shape of the dose curve; as a rule, active = well fitted curve in the direction sought with a large enough effect; inconclusive = small, poorly fitted or top-dose-only effect, or another doubt; inactive = no such curve, though single readings can be large or run the other way. Where a SMILES comes first, the peptide text is derived from it. Bridges are numbered along the chain shown (N, C = ends). [ ]: non-standard residue; d: D form. The star is where a group is joined. Dab(CH2SO3H) = N[C@@H](CCNCS(=O)(=O)O)C(=O)O; X3 = CC[C@@H](C)CCCCC(=O)*; Dab = NCC[C@H](N)C(=O)O
% is scaled to controls: 0 for no effect and ±100 for the full control effect; potency is read from the fitted curve at half-maximal effect.

The nature of this experiment: qHTS Assay for Identifying Gametocytocidal Compounds (AID 743244).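 As to max response: actives lower the fluorescent signal which means gametocytes are killed.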 The note with it: P. falciparum 3D7 stage III-V gametocytes, alamarBlue, 72 h; max response: hits give low values. The procedure, abridged:
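Stage III–V gametocytes of P. falciparum 3D7 were seeded at 20,000 cells/well onto pre-dispensed compounds. After 72 h, 37 °C, 5% CO2, alamarBlue was added for another 24 h.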
On to `Cc1onc(-c2ccccc2)c1C(=O)N[C@@H]1C(=O)N2[C@@H]1SC(C)(C)[C@@H]2C(=O)O`, for which the max response is -0.392%.

Consider `CC1=C(/C=C/C(C)=C/C=C/C(C)=C/C=C/C=C(C)/C=C/C=C(C)/C=C/C2=C(C)C(=O)CCC2(C)C)C(C)(C)CCC1=O`, for which the max response was 6.31%.

In the case of `C[C@@H]1C[C@H]2[C@@H]3CCC4=CC(=O)C=C[C@]4(C)[C@@]3(F)[C@@H](O)C[C@]2(C)[C@@]1(O)C(=O)COP(=O)(O)O`, the max response is 10.9%.

In the case of `CC(=O)N[C@@H](CC(=O)N[C@@H](CCC(=O)O)C(=O)O)C(=O)O`, the max response was -4.86%.

Take `OCC(S)CS` (centres undefined): the Potency was 3.98 µM (active).

`Cc1c(C)c2c(c(C)c1O)CC[C@@](C)(CCC[C@H](C)CCC[C@H](C)CCCC(C)C)O2`: the max response is 1.54% and 7.72%.

Take `CC(=O)OC(C)OC(=O)C(C)c1ccc(-c2ccccc2)c(F)c1` (centres undefined): the max response was -5.75% and -9.98%.

As for `CC(=O)Oc1c(C)cc(OCC(O)CNC(C)C)c(C)c1C` (centres undefined), the Potency was 15.8 µM (active).

As for `O=S(=O)(O)c1cc(O)c2c(N=Nc3ccc(Nc4ccccc4)c4c(S(=O)(=O)O)cccc34)cc(S(=O)(=O)O)cc2c1`, the max response was -8.84%.

As for `C=C1CC[C@@H]2[C@](C)(CO)[C@H](O)CC[C@@]2(C)[C@@H]1C/C=C1/C(=O)OC[C@H]1O`, the Potency is 20 µM (active).

As for `O=C(O)C[C@H](O)C[C@H](O)/C=C/c1c(C2CC2)nc2ccccc2c1-c1ccc(F)cc1`, the max response was 4.27%.

Take `Cc1cc(C(=O)NNCc2ccccc2)no1`: the max response is -1.55%.

In the case of `O=C(COc1ccc(Cl)cc1)OCCNC12CC3CC(CC(C3)C1)C2`, the max response was -2.86%.

For `CC[N+](CC)(CC)CCC(O)(c1ccccc1)C1CCCCC1` (centres undefined), the max response was 4.48%.

For the compound `CC1(C)S[C@@H]2[C@H](NC(=O)C(N)c3ccccc3)C(=O)N2[C@H]1C(=O)OC1OC(=O)c2ccccc21` (some centres undefined), the max response is 16.4%.

Regarding `CO[C@@H]1[C@@H](O[C@@H]2O[C@H](C)[C@@H](O[C@H]3C[C@@](C)(O)[C@@H](OC(=O)CC(C)C)[C@H](C)O3)[C@H](N(C)C)[C@H]2O)[C@@H](CC=O)C[C@@H](C)C(=O)/C=C/C2OC2C[C@@H](C)OC(=O)C[C@H]1OC(C)=O` (some centres undefined), the Potency is 10 µM (active).

Consider `O=C(Nc1ccc(Br)cc1)c1cc(Br)c(Br)s1`, for which the max response was 1.98%.

Take `O=C(Nc1cccc(C(F)(F)F)c1)c1cc(Br)cc(Br)c1O`: the max response is -2.44%.

With `CC[C@@H](C)CCCCC(=O)N[C@@H](CCNCS(=O)(=O)O)C(=O)N[C@H](C(=O)N[C@@H](CCNCS(=O)(=O)O)C(=O)N[C@H]1CCNC(=O)[C@H]([C@@H](C)O)NC(=O)[C@H](CCNCS(=O)(=O)O)NC(=O)[C@H](CCNCS(=O)(=O)O)NC(=O)[C@H](CC(C)C)NC(=O)[C@@H](CC(C)C)NC(=O)[C@H](CCNCS(=O)(=O)O)NC1=O)[C@@H](C)O` (X3-[Dab(CH2SO3H)]T[Dab(CH2SO3H)][Dab][Dab(CH2SO3H)][dL]L[Dab(CH2SO3H)][Dab(CH2SO3H)]T; lactam 4-C), the max response is 5.78%.

On to `OCCO[C@@H]1[C@@H](O)[C@H](O)[C@@H](CO)O[C@@H]1O`, for which the max response is 18.7%.

Regarding `NCc1ccccc1CC(=O)N[C@@H]1C(=O)N2C(C(=O)O)=C(CSc3nnnn3CC(=O)O)CS[C@H]12`, the max response was 5.62%.

With `CCCCC(C)(O)C/C=C/[C@H]1[C@H](O)CC(=O)[C@@H]1CCCCCCC(=O)OC` (some centres undefined), the max response is -1.16%.

As to `CC(C)NCC1CCc2cc(CO)c([N+](=O)[O-])cc2N1` (centres undefined), the max response is -6.43%.

On to `C=CC1=C(C)C2=CC3=NC(=C(CC(=O)[O-])C4=NC(=C(C)C4=C([O-])[O-])C=c4[n-]c(c(C)c4CC)=CC1=N2)C(CCC(=O)[O-])C3C.[Cu+2].[Na+].[Na+].[Na+]` (centres undefined), for which the max response was 14.4%.

Turning to `CC(Oc1ccccc1)C(=O)N[C@@H]1C(=O)N2[C@@H]1SC(C)(C)[C@@H]2C(=O)O` (some centres undefined), the max response is 15.7%.

Take `CCCCC(=O)N(Cc1ccc(-c2ccccc2-c2nn[nH]n2)cc1)[C@@H](C(=O)O)C(C)C`: the max response was -5.58%.

With `COCC(=O)Nc1cc(Sc2ccccc2)ccc1N=C(NC(=O)OC)NC(=O)OC`, the max response was -1.05%.

Take `COC(F)(F)C(Cl)Cl`: the max response is 1.97%.

In the case of `OC[C@H]1O[C@@H](OCCc2ccc(O)cc2)[C@H](O)[C@@H](O)[C@@H]1O`, the max response is 2.01%.
